# Laboratory results from PubChem BioAssay (NCI).
# This is part of a sample that, as a whole, favours compounds with a hit. Of some 83,000 tested, about 20% had one in any assay.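 96-well plates, one dose, 48 hours. Percent growth reported; active if below 10.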 A number with no mark means an inactive call. Calls of active or inactive are those of the source.
# Legend:
# Test in all cases: NCI-60 one-dose screen, 48 h (100 = growth as untreated, 0 = no growth, -100 = all killed)
# Details in all cases: 10 µM unless noted
# SR leukemia = system: SR leukemia
# RPMI-8226 leukemia = system: RPMI-8226 leukemia
# OVCAR-8 ovarian = system: OVCAR-8 ovarian
# OVCAR-5 ovarian = system: OVCAR-5 ovarian
# OVCAR-4 ovarian = system: OVCAR-4 ovarian
# SK-OV-3 ovarian = system: SK-OV-3 ovarian
# IGROV1 ovarian = system: IGROV1 ovarian
# OVCAR-3 ovarian = system: OVCAR-3 ovarian
# HS 578T breast = system: HS 578T breast
# NCI/ADR-RES ovarian = system: NCI/ADR-RES ovarian
# T-47D breast = system: T-47D breast
# BT-549 breast = system: BT-549 breast
# MDA-MB-435 melanoma = system: MDA-MB-435 melanoma
# SW-620 colon = system: SW-620 colon
# MCF7 breast = system: MCF7 breast
# HCT-116 colon = system: HCT-116 colon
# HCC-2998 colon = system: HCC-2998 colon
# KM12 colon = system: KM12 colon
Structure (SMILES),growth (SR leukemia),growth (RPMI-8226 leukemia),growth (OVCAR-8 ovarian),growth (OVCAR-5 ovarian),growth (OVCAR-4 ovarian),growth (SK-OV-3 ovarian),growth (IGROV1 ovarian),growth (OVCAR-3 ovarian),growth (HS 578T breast),growth (NCI/ADR-RES ovarian),growth (T-47D breast),growth (BT-549 breast),growth (MDA-MB-435 melanoma),growth (SW-620 colon),growth (MCF7 breast),growth (HCT-116 colon),growth (HCC-2998 colon),growth (KM12 colon)
CCOC(=O)CSc1nc2sc3c(c2c(=O)n1-c1ccccc1)CCCCC3,103%,105%,103%,103%,116%,100%,106%,93.5%,103%,108%,94.4%,110%,107%,98.1%,94.5%,97.3%,114%,104%
O=C1c2ccccc2C(=O)c2cc(Cn3c[n+](Cc4ccc5ccccc5c4)c4ccccc43)ccc21,38.1%,2.45% (active),41.4%,59.3%,47.2%,83.2%,3.66% (active),34.9%,62.2%,91.1%,41.2%,47%,38.4%,64.4%,39.9%,41.2%,46.2%,25.5%
CS(=O)(=O)Nc1cc(-c2ccc3ncnc(Nc4cccc(Cl)c4)c3c2)cnc1Cl,0.413% (active),-44.8% (active),16.4%,7.66% (active),13.7%,-28.4% (active),-25.7% (active),-10.7% (active),-13.6% (active),19.2%,-22.9% (active),-15.5% (active),8.58% (active),11.5%,5.3% (active),-26.9% (active),2.63% (active),5.4% (active)
COc1nc2ccccc2cc1/C=[N+](\[O-])c1ccccc1,21.5%,14.2%,37.3%,97.4%,74.3%,87.3%,86.7%,86.2%,81.5%,44.9%,58.9%,86.7%,42.2%,28.4%,28.6%,10.2%,105%,84%
CCOC(=O)C1=C(c2ccccc2)N=C2SC=C(c3cccc([N+](=O)[O-])c3)N2C1c1ccc(O)cc1 (configuration not stated),109%,98%,97.9%,100%,106%,102%,95.5%,101%,102%,99.3%,93.5%,95.1%,101%,97.6%,95.1%,100%,101%,99.7%
CN1CCN(CCCNC(=O)c2c3c(n4ccccc24)C(=O)c2ncccc2C3=O)CC1,-8.6% (active),29.4%,-9.12% (active),39.4%,-100% (active),28.6%,-24.6% (active),-10.7% (active),61.2%,40.9%,-4.38% (active),54.8%,-81.1% (active),-5.63% (active),-43.8% (active),-16.4% (active),-32.2% (active),11.3%
CN(C)C(=S)NN=C(c1ccccn1)c1ccccn1,-33.6% (active),17.8%,33.1%,59.1%,21.5%,51%,16%,51.9%,44.9%,19.9%,29.6%,17%,41.4%,17.7%,17.3%,20.5%,40%,16.7%
O=[N+]([O-])c1ccc(Oc2cccc3c(Oc4ccc([N+](=O)[O-])cc4[N+](=O)[O-])cccc23)c([N+](=O)[O-])c1,77.5%,95.6%,77.7%,109%,87.8%,83.1%,79.6%,95.2%,88.1%,79.9%,81.7%,82.4%,106%,87.8%,76.6%,83.1%,110%,86.7%
COc1ccc(C(=O)/C=C/c2ccc(Cl)cc2)cc1S(N)(=O)=O,-10.3% (active),-31.7% (active),11.5%,78.8%,102%,83.1%,16.6%,61.9%,91.5%,74.9%,69.9%,12.2%,86.2%,13.2%,18%,-78.3% (active),100%,28.2%
